Test [1] is described as follows: ATG_M_32_CIS: Attagene CIS-FACTORIAL HepG2 Assay for M32 Transcription Factor (Internal Marker) (AID 2282949).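 Note: background control marker of the multiplexed CIS panel rather than a real target.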 To be noted: HepG2 Attagene cis-factorial M32 reporter, mRNA; actives raise or lower the signal. A digest of the protocol: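 Using DMSO as baseline, bidirectional curve fits were applied to reporter mRNA signals. These came from transiently transfected HepG2 cells exposed for 24 h, with RNA analysed by RT-PCR, FAM primer extension, HpaI digestion and CE.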

In test [2] the target is Hypoxia-inducible factor 1-alpha (Homo sapiens) (UniProt Q16665). The experiment in a line: ATG_HIF1a_CIS: Attagene CIS-FACTORIAL HepG2 Assay for human Hypoxia Inducible Factor 1 (HIF1A) (AID 2282951). To be noted: HepG2 Attagene cis-factorial HIF1a reporter transcription; actives raise or lower the signal. A digest of the protocol:
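Measures endogenous transcription-factor activity through cis-regulated reporter mRNA in HepG2. Cells dosed 24 h; transcripts quantified by RT-PCR with 6-FAM-labelled products separated by capillary electrophoresis; DMSO serves as negative control.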

Test [3] concerns the target Hepatocyte nuclear factor 6 (Homo sapiens) (UniProt Q9UBC0). The experiment in a line: ATG_HNF6_CIS: Attagene CIS-FACTORIAL HepG2 Assay for human Hepatocyte Nuclear Factor 6 (HNF6) (AID 2282952). To be noted: HepG2 Attagene cis-factorial HNF6 reporter transcription; actives raise or lower the signal. The essentials:
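Endogenous transcription factor activity in human HepG2 liver cells was captured through cis-regulated reporter constructs. After 24 h treatment, reporter mRNA was measured by RT-PCR with capillary electrophoresis, and activity was fitted in both directions relative to DMSO.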

In test [4] the target is Heat shock factor protein 1 (Homo sapiens) (UniProt Q00613). Kind of test: ATG_HSE_CIS: Attagene CIS-FACTORIAL HepG2 Assay for human Heat Shock Transcription Factor 1 (HSE) (AID 2282953). The note with it: HepG2 HSE cis-reporter, Attagene RNA transcription; actives raise or lower the signal. The essentials: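 Endogenous transcription factor activity in transiently transfected HepG2, read as reporter mRNA by RT-PCR with fluorescent capillary electrophoresis after 24 h. Gain or loss of signal fitted versus DMSO baseline.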
Heat shock factor protein 1 (Homo sapiens), sequence (Q00613 whole entry, looked up): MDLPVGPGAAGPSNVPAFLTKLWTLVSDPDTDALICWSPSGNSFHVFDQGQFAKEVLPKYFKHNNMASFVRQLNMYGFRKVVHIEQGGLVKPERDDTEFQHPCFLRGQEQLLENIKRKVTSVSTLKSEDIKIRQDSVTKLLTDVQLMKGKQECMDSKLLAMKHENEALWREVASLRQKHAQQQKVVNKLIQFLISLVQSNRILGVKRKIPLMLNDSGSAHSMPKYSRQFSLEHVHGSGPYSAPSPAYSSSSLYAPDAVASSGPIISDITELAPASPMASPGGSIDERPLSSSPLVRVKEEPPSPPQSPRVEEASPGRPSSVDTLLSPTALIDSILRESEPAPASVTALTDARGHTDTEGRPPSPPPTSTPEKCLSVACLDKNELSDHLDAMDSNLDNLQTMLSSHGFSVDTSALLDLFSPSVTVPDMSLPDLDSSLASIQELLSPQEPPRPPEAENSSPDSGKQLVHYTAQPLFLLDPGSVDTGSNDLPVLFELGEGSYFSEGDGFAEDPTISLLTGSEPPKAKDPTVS

The nature of test [5]: ATG_MRE_CIS: Attagene CIS-FACTORIAL HepG2 Assay for human Metal Responsive Element (MRE) (AID 2282954). To be noted: HepG2 MRE cis-reporter transcription, Attagene multiplex; actives raise or lower the signal. The essentials:
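RT-PCR/capillary electrophoresis readout of reporter mRNA, 24 h post-dosing, in HepG2 cells transfected with multiplexed cis-regulated reporter constructs. Gain or loss of signal fitted bidirectionally against DMSO baseline.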

Test [6] in a line: ATG_PBREM_CIS: Attagene CIS-FACTORIAL HepG2 Assay for human Phenobarbital-responsive Enhancer Module (PBREM) (AID 2282955). To be noted: HepG2 PBREM cis-reporter, Attagene multiplexed transcription; actives raise or lower the signal. A digest of the protocol:
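Fluorescence of labelled reporter cDNA fragments, resolved by capillary electrophoresis, gives mRNA induction in transfected HepG2 cells treated for 24 h; DMSO serves as negative control and baseline.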

Test [7] is described as follows: ATG_PXRE_CIS: Attagene CIS-FACTORIAL HepG2 Assay for human Pregnane X Receptor Element (PXRE) (AID 2282957). To be noted: HepG2 Attagene CIS-FACTORIAL PXRE reporter, mRNA; actives raise or lower the signal. The essentials:
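Endogenous transcription factor activity in HepG2 was gauged through induction of reporter mRNA driven by a cis-regulating promoter element, sampled 24 h post-treatment. Activity was fitted in both directions against DMSO negative control.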

Test [8] is described as follows: ATG_PPRE_CIS: Attagene CIS-FACTORIAL HepG2 Assay for human Peroxisome Proliferator-activated Response Element (PPRE) (AID 2282958). The note with it: HepG2 PPRE cis-element reporter, Attagene transcription factor profiling; actives raise or lower the signal. A digest of the protocol:
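Cells are first transfected transiently with the multiplexed reporter library, then dosed for 24 h. Total RNA is reverse-transcribed, amplified, fluorescently end-labeled and HpaI-cut before capillary electrophoresis; activity is fitted bidirectionally against DMSO controls.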

A short description of test [9]: ATG_RORE_CIS: Attagene CIS-FACTORIAL HepG2 Assay for human RAR-related Orphan Receptor Element (RORE) (AID 2282959). To be noted: HepG2 Attagene cis-factorial RORE reporter, mRNA; actives raise or lower the signal. A digest of the protocol: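 Cells were HepG2 carrying transfected cis-regulated reporter constructs, dosed for 24 hours. Total RNA was reverse-transcribed and reporter cDNA amplified, fluorescently labeled and sized by capillary electrophoresis. Activity was fitted bidirectionally relative to DMSO.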

The nature of test [10]: ATG_Sox_CIS: Attagene CIS-FACTORIAL HepG2 Assay for human SRY-box transcription factor (SOX) (AID 2282960). The note with it: HepG2 Attagene cis-factorial SOX reporter, mRNA; actives raise or lower the signal. A digest of the protocol: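 Transient MRTU transfection of HepG2; 24 h compound incubation; TriZol RNA, oligo(dT) RT, PCR, 6-FAM primer extension, HpaI cut, CE. Bidirectional fit, DMSO = baseline.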

Test [11] has as its target Transcription factor Sp1 (Homo sapiens) (UniProt P08047). Kind of test: ATG_Sp1_CIS: Attagene CIS-FACTORIAL HepG2 Assay for human Specificity Protein 1 (Sp1) (AID 2282961). The note with it: HepG2 Sp1 cis-reporter transcription, actives raise or lower the signal. The essentials: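 Endogenous Sp1 activity was gauged in human liver HepG2 cells bearing transfected reporter units under a cis-regulating promoter. After 24 h dosing, reporter mRNA was quantified by RT-PCR with capillary electrophoresis, and activity fitted bidirectionally versus DMSO.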

Test [12] in a line: ATG_SREBP_CIS: Attagene CIS-FACTORIAL HepG2 Assay for human Sterol Regulatory Element Binding (SREBP) (AID 2282962). The note with it: HepG2 Attagene cis-factorial SREBP reporter, mRNA; actives raise or lower the signal. The essentials:
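Endogenous SREBP activity read as cis-element-driven reporter transcript in transiently transfected HepG2, 24 h post-dosing; quantified via RT-PCR plus capillary electrophoresis of fluorescent fragments. Gain or loss of signal fitted relative to DMSO baseline.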

Test [13] addresses Signal transducer and activator of transcription 3 (Homo sapiens) (UniProt P40763). Kind of test: ATG_STAT3_CIS: Attagene CIS-FACTORIAL HepG2 Assay for human Signal Transducer and Activator of Transcription 3 (STAT3) (AID 2282963). To be noted: HepG2, Attagene cis-factorial STAT3 reporter transcription; actives raise or lower the signal. A digest of the protocol:
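Readout: fluorescent reporter mRNA fragments resolved by capillary electrophoresis. Setup: HepG2 transfected with MRTUs reporting endogenous transcription-factor activity, dosed 24 h. Gain or loss of signal fitted bidirectionally against DMSO control.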

Test [14] is described as follows: ATG_TA_CIS: Attagene CIS-FACTORIAL HepG2 Assay for human TA Basal Promoter (AID 2282964). The note with it: HepG2 Attagene CIS-factorial TA basal promoter reporter; actives raise or lower the signal. The essentials: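 Background-control readout: TA basal promoter reporter mRNA, fitted in both directions relative to DMSO. Measured by RT-PCR and capillary electrophoresis 24 hours after treating HepG2 human liver cells transiently carrying multiplexed cis-regulated reporter constructs.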

A short description of test [15]: ATG_TCF_b_cat_CIS: Attagene CIS-FACTORIAL HepG2 Assay for human T-Cell-Factor with beta-catenin (TCF/b-cat) (AID 2282965). The note with it: HepG2 TCF/beta-catenin cis-reporter transcription, actives raise or lower the signal. The essentials: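 Cells of the HepG2 line carry transiently transfected reporter units whose promoters respond to endogenous factors. Twenty-four hours post-dosing, reporter mRNA induction is measured by fluorescent RT-PCR and capillary electrophoresis, with DMSO as baseline.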

A short description of test [16]: ATG_TAL_CIS: Attagene CIS-FACTORIAL HepG2 Assay for human TAL Basal Promoter (AID 2282966).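 Note: background control endpoint measuring basal TAL promoter reporter mRNA not a specific factor.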 The note with it: HepG2 Attagene cis-factorial TAL promoter reporter; actives raise or lower the signal. A digest of the protocol: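 Endogenous transcription-factor activity is sensed in HepG2 cells through transfected cis-promoter reporter constructs. After 24 h dosing, reporter transcripts are quantified by RT-PCR and capillary electrophoresis. Gain or loss of signal is fitted relative to DMSO.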

A short description of test [17]: ATG_TGFb_CIS: Attagene CIS-FACTORIAL HepG2 Assay for human Transforming Growth Factor (TGF) (AID 2282967). To be noted: HepG2 Attagene CIS TGFb reporter, mRNA transcription; actives raise or lower the signal. A digest of the protocol: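 Endogenous TGFB1-linked transcription factor activity read as reporter mRNA via RT-PCR and capillary electrophoresis, 24 h after dosing transiently transfected HepG2 cells. Gain or loss of signal fitted relative to DMSO.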

A short description of test [18]: ATG_VDRE_CIS: Attagene CIS-FACTORIAL HepG2 Assay for human Vitamin D Receptor Element (VDRE) (AID 2282968). The note with it: HepG2 VDRE cis-reporter transcription, actives raise or lower the signal. A digest of the protocol: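 Transient MRTU transfection of HepG2, 24 h compound exposure. Readout: reporter transcripts via RT-PCR and capillary electrophoresis, fluorescence. Bidirectional fit vs DMSO.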

Test [19] has as its target Paired box protein Pax-6 (Homo sapiens) (UniProt P26367). Kind of test: ATG_Pax6_CIS: Attagene CIS-FACTORIAL HepG2 Assay for human Paired Box 6 (PAX6) (AID 2282956). To be noted: HepG2 CIS-FACTORIAL PAX6 reporter transcription, RNA readout; actives raise or lower the signal. A digest of the protocol:
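Read-out is reporter transcript level, measured by RT-PCR with fluorescent primer extension and capillary electrophoresis after 24 h dosing of transfected HepG2 cells. Activity in either direction fitted relative to DMSO control.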

Each structure is given as a SMILES string. The source made the active and inactive calls. Rule for the calls: active = hit-call score of the fitted dose curve at least 0.9, where 1 is the maximum; inactive = score below 0.9.

Transcription factor Sp1 (Homo sapiens), sequence (P08047 whole entry, looked up): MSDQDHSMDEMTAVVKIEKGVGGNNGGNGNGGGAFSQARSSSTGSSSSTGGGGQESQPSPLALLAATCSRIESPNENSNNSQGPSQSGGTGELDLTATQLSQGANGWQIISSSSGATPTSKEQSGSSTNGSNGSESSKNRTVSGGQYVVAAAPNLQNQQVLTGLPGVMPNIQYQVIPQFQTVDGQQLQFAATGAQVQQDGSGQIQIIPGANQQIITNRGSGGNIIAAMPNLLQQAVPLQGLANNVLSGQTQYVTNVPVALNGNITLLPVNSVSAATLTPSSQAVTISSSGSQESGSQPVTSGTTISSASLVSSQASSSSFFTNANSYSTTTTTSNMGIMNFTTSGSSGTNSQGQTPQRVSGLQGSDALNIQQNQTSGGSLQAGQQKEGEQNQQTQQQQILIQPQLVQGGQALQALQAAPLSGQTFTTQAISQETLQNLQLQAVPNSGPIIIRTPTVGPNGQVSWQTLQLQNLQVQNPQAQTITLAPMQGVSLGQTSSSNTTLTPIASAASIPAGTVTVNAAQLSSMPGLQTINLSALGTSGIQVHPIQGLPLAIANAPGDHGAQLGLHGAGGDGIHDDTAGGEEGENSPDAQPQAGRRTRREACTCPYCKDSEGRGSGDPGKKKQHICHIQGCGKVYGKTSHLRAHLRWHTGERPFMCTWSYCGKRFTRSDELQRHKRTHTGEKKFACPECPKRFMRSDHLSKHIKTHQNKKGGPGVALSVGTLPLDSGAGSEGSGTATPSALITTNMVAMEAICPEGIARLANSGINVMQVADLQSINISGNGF
Hepatocyte nuclear factor 6 (Homo sapiens), sequence (Q9UBC0 whole entry, looked up): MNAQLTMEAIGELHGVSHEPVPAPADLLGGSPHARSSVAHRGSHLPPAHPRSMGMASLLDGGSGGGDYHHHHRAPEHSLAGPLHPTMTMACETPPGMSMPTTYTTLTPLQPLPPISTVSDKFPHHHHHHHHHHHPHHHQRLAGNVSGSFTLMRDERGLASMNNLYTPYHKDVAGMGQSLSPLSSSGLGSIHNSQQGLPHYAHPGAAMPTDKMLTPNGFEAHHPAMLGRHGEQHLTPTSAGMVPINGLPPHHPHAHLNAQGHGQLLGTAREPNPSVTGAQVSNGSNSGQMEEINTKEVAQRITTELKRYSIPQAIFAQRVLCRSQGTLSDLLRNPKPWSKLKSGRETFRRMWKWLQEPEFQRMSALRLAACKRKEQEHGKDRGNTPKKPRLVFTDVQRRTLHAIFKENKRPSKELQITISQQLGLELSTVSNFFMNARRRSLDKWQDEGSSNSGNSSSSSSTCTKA
Hypoxia-inducible factor 1-alpha (Homo sapiens), sequence (Q16665 whole entry, looked up): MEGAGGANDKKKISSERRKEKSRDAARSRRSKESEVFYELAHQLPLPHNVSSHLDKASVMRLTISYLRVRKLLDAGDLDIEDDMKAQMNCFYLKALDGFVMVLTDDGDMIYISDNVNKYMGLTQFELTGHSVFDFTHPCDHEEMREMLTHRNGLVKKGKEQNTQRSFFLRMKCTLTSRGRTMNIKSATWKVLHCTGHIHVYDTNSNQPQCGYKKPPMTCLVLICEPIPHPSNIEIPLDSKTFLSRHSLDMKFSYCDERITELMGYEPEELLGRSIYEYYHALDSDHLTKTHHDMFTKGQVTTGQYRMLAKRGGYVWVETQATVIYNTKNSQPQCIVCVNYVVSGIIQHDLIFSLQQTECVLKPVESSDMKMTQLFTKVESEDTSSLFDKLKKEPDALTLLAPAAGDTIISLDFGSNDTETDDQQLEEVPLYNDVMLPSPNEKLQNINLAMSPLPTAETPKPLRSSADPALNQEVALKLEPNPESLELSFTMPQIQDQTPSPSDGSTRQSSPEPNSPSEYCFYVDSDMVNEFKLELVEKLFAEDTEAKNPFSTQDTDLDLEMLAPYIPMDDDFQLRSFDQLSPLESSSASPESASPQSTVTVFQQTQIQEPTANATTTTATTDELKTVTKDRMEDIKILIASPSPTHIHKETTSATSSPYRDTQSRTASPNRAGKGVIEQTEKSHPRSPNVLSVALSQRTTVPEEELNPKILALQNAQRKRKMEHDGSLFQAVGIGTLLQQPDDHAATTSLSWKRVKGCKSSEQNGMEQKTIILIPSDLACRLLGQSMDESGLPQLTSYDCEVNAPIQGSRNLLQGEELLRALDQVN
Signal transducer and activator of transcription 3 (Homo sapiens), sequence (P40763 whole entry, looked up, the tested form may be a part): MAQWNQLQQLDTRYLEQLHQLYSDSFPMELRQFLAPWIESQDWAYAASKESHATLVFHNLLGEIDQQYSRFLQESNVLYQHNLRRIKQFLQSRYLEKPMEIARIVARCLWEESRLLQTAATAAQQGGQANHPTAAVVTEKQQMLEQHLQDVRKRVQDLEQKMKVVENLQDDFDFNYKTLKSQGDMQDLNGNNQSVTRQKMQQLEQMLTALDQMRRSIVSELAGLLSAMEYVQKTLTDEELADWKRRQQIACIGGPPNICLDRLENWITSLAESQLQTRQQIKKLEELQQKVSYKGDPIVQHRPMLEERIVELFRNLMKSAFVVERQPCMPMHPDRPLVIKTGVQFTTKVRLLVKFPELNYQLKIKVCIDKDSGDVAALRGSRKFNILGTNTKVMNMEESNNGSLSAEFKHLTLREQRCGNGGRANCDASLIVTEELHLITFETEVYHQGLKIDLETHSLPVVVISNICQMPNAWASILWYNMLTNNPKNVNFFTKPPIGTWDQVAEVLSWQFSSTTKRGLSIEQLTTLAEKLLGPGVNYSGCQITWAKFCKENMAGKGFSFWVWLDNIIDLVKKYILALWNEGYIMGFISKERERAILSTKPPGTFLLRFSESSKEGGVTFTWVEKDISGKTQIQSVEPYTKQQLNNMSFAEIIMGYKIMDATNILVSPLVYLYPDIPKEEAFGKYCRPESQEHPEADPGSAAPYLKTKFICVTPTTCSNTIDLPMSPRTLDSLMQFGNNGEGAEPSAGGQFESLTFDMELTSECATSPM
Paired box protein Pax-6 (Homo sapiens), sequence (P26367 whole entry, looked up): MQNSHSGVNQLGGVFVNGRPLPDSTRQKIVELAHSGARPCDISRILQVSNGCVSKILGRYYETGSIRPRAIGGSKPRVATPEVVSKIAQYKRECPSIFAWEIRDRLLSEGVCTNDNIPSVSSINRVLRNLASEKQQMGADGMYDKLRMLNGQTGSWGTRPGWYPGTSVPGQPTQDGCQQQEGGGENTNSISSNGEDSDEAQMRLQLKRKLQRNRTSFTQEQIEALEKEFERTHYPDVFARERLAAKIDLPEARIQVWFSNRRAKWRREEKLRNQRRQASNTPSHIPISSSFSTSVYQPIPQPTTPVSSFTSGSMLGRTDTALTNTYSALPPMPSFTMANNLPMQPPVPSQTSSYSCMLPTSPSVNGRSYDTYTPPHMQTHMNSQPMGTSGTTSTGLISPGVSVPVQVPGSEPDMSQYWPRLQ

For `O=C(O)C1(c2ccc3c(c2)OC[C@H](Cc2ccc(-c4ccccc4)cc2)[C@H]3O)CCCC1`, the call in test [1], in test [2], in test [3], in test [4], in [6] and in [7] was inactive. Besides, the call in test [8], in test [9], in [10], in test [11], in test [13] and in test [14] was inactive. In addition, the outcome in test [15], in [16], in test [17] and in test [18] was inactive. Besides, the AC50 was 2850 nM (active) in [5] and 5920 nM (active) in [12].
On to `Cc1cc(Cl)ccc1O`, for which the result in test [1], in test [2], in test [3], in test [4], in test [5] and in [19] was inactive. Also, the compound was called inactive in test [7], in test [8], in [9], in [10], in [11] and in [12]. The call in [13], in test [14], in test [15], in [16], in test [17] and in [18] was inactive.
`[Cl][Sn]([c]1ccccc1)([c]1ccccc1)[c]1ccccc1`: the compound was classed as inactive in test [1], in [6], in test [7], in test [9], in test [12] and in test [13]. The result in test [15] was inactive. For the same compound, the half-maximal activity concentration (AC50) in [2] is 252 nM (active); in test [3] it was 1620 nM (active); in test [4] it was 243 nM (active); in [5] it was 230 nM (active); in test [19] it was 248 nM (active); in test [8], 11.7 nM (active). Besides, the half-maximal activity concentration (AC50) in test [10] is 217 nM (active); in test [11] it was 1660 nM (active); in test [14], 251 nM (active); in test [16] it was 1130 nM (active); in test [18], 240 nM (active).

In general, AC50 refers to the midpoint of the concentration-response curve, whichever way the signal moves.

The values above are taken from PubChem BioAssay (EPA / NIEHS).
